PubChem BioAssay AID1239 (SRMLSC, 2008)
Hit rate of the full screen: of about 190,000 compounds, about 3,100 (1.6%) were called active. No stated cut-off is given here; in the data, active means fold change above about 3.3; inconclusive means no clear call, values can overlap the other calls; inactive means below that. The entries come from a sample that favours actives as a whole.

Experiment: NF-kB upregulation, human neuronal cells – cell-based, HTS, primary screen (AID 1239)
Settings: NF-kB reporter expression, at 12.5 µM, active compounds read high

Fold change, inactive:
OCC1(Cc2ccccc2C(F)(F)F)CCN(Cc2cccc3cnccc23)CC1 0.85
C/C(=N\OCC(=O)Nc1ccc(Br)cc1)c1cccs1 1.23
COc1ccc(-c2nc3cc([N+](=O)[O-])ccc3o2)cc1OC 1.48
COC(=O)C1=C(C)N(C)C(=O)NC1c1ccc([N+](=O)[O-])o1 (stereo not drawn) 0.88
CS(=O)(=O)c1sc2nc(-c3ccccc3)cc(-c3ccccc3)c2c1N 1.16
CN1c2ccccc2-c2nc3ccccc3n2C1c1ccco1 (stereo not drawn) 1.03
COc1ccc(/C=N/NC(=O)Nc2ccc3nsnc3c2)c(OC)c1 1.11
CNC(=S)N1N=C(c2ccccc2)CC1c1ccc(Br)cc1 (stereo not drawn) 1.3
Cc1ccc(-c2csc(NNC(=O)c3ccccc3)n2)cc1 0.64
COC(=O)C1=CN(Cc2ccc(OC)c(OC)c2)C=C(C(=O)OC)C1c1cccs1 0.73
COc1ccc(C2=NOC(COC(=O)c3ccc4ccccc4n3)C2)cc1 (stereo not drawn) 1.25
CC1CCN(S(=O)(=O)c2ccc3ncn(CC(=O)N(C)C4CCCCC4)c(=O)c3c2)CC1 0.79
COC(=O)c1c(NC(=O)CCCC(=O)O)sc2c1CCCCC2 0.98
CCOc1cnc(C(=O)NNC(=O)c2ccccc2Br)o1 1.13
CCOC(=O)c1[nH]ncc1CN1CCCC(C(=O)c2ccc(OC)cc2C)C1 (stereo not drawn) 1.04
Cn1cnc(C(F)(F)F)c1-c1ccc([N+](=O)[O-])cc1 1.2
COc1ccc(N2CCN(c3ccc([N+](=O)[O-])cc3Cl)CC2)cc1 0.93
CC(C)(C)NS(=O)(=O)c1ccc(NC(=O)NC2CCCCC2)cc1 0.89
COCCNC(=O)C(c1ccc(O)cc1)N(C(=O)CCC(=O)Nc1nccs1)c1ccc(C)cc1 (stereo not drawn) 0.99
Cc1cc(=O)oc(C)c1C(=O)N1CCCCC1 1.16
c1ccc(C2=Nc3cccc4cccc(c34)N2)cc1 1.21
CN(C)C(CNC(=O)c1cccc(C#N)c1)c1ccco1 (stereo not drawn) 1.15
COc1ccc(CNc2c(CO)cnc3c2cnn3C)cc1 1.06
CCCCC(CC)CNC(=O)C(=O)C1C(=O)Nc2ccccc21 (stereo not drawn) 1.17
S=c1[nH]ccn1-c1ccc(Cl)cc1 1.14
Cc1ccc(-c2csc(NC(=O)c3cccs3)n2)cc1 1.97
COc1ccccc1-c1cc(C(=O)NCCCn2ccnc2)no1 1.28
O=C(c1ccccc1)N1CCN(C(=O)N2CCCCC2)CC1 1.3
CN(C)CCOc1cccc(Br)c1 1.12
CCOc1ccc(Nc2nc(Cl)nc(N3CCN(c4ccc(OC)cc4)CC3)n2)cc1 0.61
COc1ccc(NC(=O)c2ccc(C#CC(C)(C)O)cc2)cc1 1.35
O=C(O)c1ccc2c(c1)C(=O)N(c1ccc(/C=C/C(=O)c3ccccc3)cc1)C2=O 1.2
COc1cc(OC)cc(C(=O)OCC(=O)Nc2ccc(F)cc2F)c1 1.18
COc1ccccc1N1CCN(/N=C\C(Br)=C\c2ccccc2)CC1 1.33
CNC(=O)CSc1nnnn1-c1ccc(C)cc1C 1.23
c1ccc2[nH]c(-c3nc4ccccc4[nH]3)nc2c1 2.17
CN1CCN(NC(=O)c2ccc(S(=O)(=O)N3CCCCCC3)cc2)CC1 0.97
O=C(C1CCN(C2CCN(Cc3cccc4c3OCO4)CC2)CC1)N1CCOCC1 1.05
C=C(C)CNC(=S)N/N=C/c1ccccc1OCC(=O)O 1.35
O=C(NC(=S)Nc1ccc(NC(=O)c2cccs2)cc1)c1ccc([N+](=O)[O-])cc1 1.11
Cc1ccc(-c2cn(S(=O)(=O)c3cccc([N+](=O)[O-])c3)nc2N)cc1 1.2
O=C(NC1CCCC1)C(c1ccc(N2CCOCC2)cc1)N(C(=O)c1ccco1)c1ccccc1F (stereo not drawn) 1.05
Cc1cc(NC(=O)CSCc2ccccc2C)no1 1.25
COC(c1ccccc1)c1nnc(CCC(=O)N2CCN(CCOc3ccccc3)CC2)o1 (stereo not drawn) 1.23
CCN(C(=O)COC(=O)c1ccc(COc2ccc3c(C)cc(=O)oc3c2)cc1)C1CCS(=O)(=O)C1 (stereo not drawn) 1.19
C/C(=N\N)c1c(-c2ccccc2)c2cc(Br)ccc2[nH]c1=O 0.98
O=C(N/N=C/c1ccc2c(c1)OCO2)C(=O)N1CCCC1 1.4
c1ccc(Nc2nc(N3CCOCC3)c3ccccc3n2)cc1 0.6
Cc1nc2sc(C(=O)c3ccccc3)c(N)c2c2c1CCCC2 1.93
O=C(Nc1nc(-c2ccncc2)cs1)C1COc2ccccc2O1 (stereo not drawn) 1.25
O=C(CCc1nnc(CCCCc2ccccc2)o1)NC(c1cccnc1)C(F)(F)F (stereo not drawn) 0.86
COc1cc(SC)ccc1C(=O)Nc1cc(C)ccn1 1.01
Cc1csc(NC(=O)CN2CCCCCC2)n1 1.18
CC(C)C(=O)Nc1ccc2oc(=O)ccc2c1 1.14
Cc1nnc(SCC(=O)N2CCc3ccccc32)n1-c1ccccc1 1

Fold change, active:
O=C(c1cnn(-c2ccc(Cl)cc2)c1)c1ccccc1O 6.38
CN(C)c1ccnc2sc(C(=O)c3ccccc3)c(N)c12 3.79
Cc1cccc(NC(=O)/C=C/c2ccc3c(c2)OCO3)n1 8.04
Brc1ccc(-c2nnc(-c3ccccc3)o2)o1 3.89
Cc1ccc(-c2cn3cc([N+](=O)[O-])ccc3n2)cc1 4.75
COc1cccc(-c2nc3cc(C)ccc3o2)c1 6.47
Cc1ccc(-n2cc3ccc([N+](=O)[O-])cc3n2)cc1 9.31
O=C(Nc1ccc2oc(-c3ccccc3F)nc2c1)c1ccco1 5.05
CC(=O)c1sc(NC(=O)c2ccc(C)cc2)nc1C 3.36
CCCCSc1nnc(-c2ccc(C)cc2)o1 3.57
Cc1ccccc1Nc1nc(N)nc(CSc2ccccc2)n1 5.08
OCCC1CN(Cc2ccc3nsnc3c2)CCN1C1CCCC1 (stereo not drawn) 5.55
CCOC(=O)/C(C#N)=C/c1ccc(N2CCCCC2)cc1 3.43
